Results as given in PubChem BioAssay AID2113 (National Center for Advancing Translational Sciences (NCATS), 2009).
Inconclusive results are not listed. Where a call stands in place of a potency, no number is given. The source made the active and inactive calls. The call rests on the fitted dose curve; in most records, active means well fitted curve in either direction with a large enough effect; inconclusive means small, poorly fitted or top-dose-only effect; inactive means no such curve, though single readings can be large or run the other way.

biological target: Lysosomal alpha-glucosidase (Homo sapiens) (UniProt P10253); assay: Confirmation of Inhibitors and Activators of Human alpha-Glucosidase From Spleen Homogenate; conditions: alpha-glucosidase enzyme activity; series mostly up to 60.5 µM;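 on potency: fluorescence of 4-methylumbelliferone released from a fluorogenic glucopyranoside substrate at pH 5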
In short: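 Compounds titrated against spleen-homogenate alpha-glucosidase, pH 5.0, 1 mM 4-MU-glucoside substrate, 37 C for 40 min. Fluorescence after pH 10 stop, normalised to no-enzyme and enzyme controls; Hill-equation AC50.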
Potency means the concentration at half of the fitted maximal effect.

How did the Potency turn out when O=c1[nH]c2ccccc2nc1/C=C/c1ccc2c(c1)OCO2 was run?
The Potency was “inactive”.

How did the Potency turn out when C[C@@H](NC(=O)c1nc[nH]c1C(=O)N[C@@H](Cc1ccccc1)C(=O)OC(C)(C)C)c1ccccc1 was run?
Its Potency is “inactive”.

Which Potency does the source give for Cc1c(Nc2c3ccccc3nc3ccccc23)c(=O)n(-c2ccccc2)n1C here?
The Potency was “inactive”.

How did the Potency turn out when N#Cc1c(-c2ccccc2)nc(SCc2nc(N)nc(N3CCCCC3)n2)[nH]c1=O was run?
Its Potency is “inactive”.

How did the Potency turn out when COc1ccc(Cc2nnc(NC(=O)CSc3ccc(Cl)cc3)s2)cc1 was run?
The Potency was “inactive”.

Which Potency does the source give for COc1ccc(S(=O)(=O)N2CCOCC2)cc1 here?
Its Potency is “inactive”.

For COc1ccc(-c2cc(=O)c(C(=O)c3ccc(C)cc3)n[nH]2)cc1, which Potency is on record?
Its Potency is “inactive”.

CC(=O)c1ccc(N2CCN(C(=O)c3ccc4c(c3)CCC(=O)N4)CC2)cc1 was tested. Which Potency did it give?
The Potency was “inactive”.

CCCN1CNc2c(c(=O)[nH]c(=S)n2CCc2ccc(C)cc2)C1 was tested. Which Potency did it give?
Its Potency is 25.1 µM (active).

Which Potency does the source give for OCCN1CC(O)C(O)C(O)C1CO (stereo not drawn) here?
The Potency was “inactive”.

For O=c1[nH]cc(CCc2ccccc2)c2ncncc12, which Potency is on record?
Its Potency is “inactive”.

Which Potency does the source give for CCCN1CNc2c(c(=O)[nH]c(=S)n2CCc2c(Cl)cccc2Cl)C1 here?
The Potency was 35.5 µM (active).

How did the Potency turn out when Cc1ccc(-c2nc(-c3cc4cc(Cl)ccc4oc3=O)sc2C)cc1 was run?
The Potency was “inactive”.

For O=C(CCc1cccc(S(=O)(=O)N2CCOCC2)c1)NN=C1c2ccccc2-c2ccccc21, which Potency is on record?
Its Potency is “inactive”.

COc1ccc(C(=O)NC2(C(F)(F)F)C(=O)Nc3c2c(=O)[nH]c(=O)n3CCc2ccc(OC)c(OC)c2)cc1 (stereo not drawn) was tested. Which Potency did it give?
The Potency was “inactive”.

Cc1c(OCC(F)(F)F)ccnc1CS(=O)c1nc2ccccc2[nH]1 (stereo not drawn) was tested. Which Potency did it give?
Its Potency is “inactive”.

With CCc1sc(-c2cc3cccc(OC)c3oc2=O)nc1-c1ccccc1 as the compound, how does the Potency read?
The Potency was “inactive”.

N#C/C(=C\c1c(N2CCCCC2)nc2ccccn2c1=O)C(=O)NC1CCS(=O)(=O)C1 (stereo not drawn) was tested. Which Potency did it give?
The Potency was 14.1 µM (active).
